Bioassay records as filed in PubChem BioAssay.
FBA Mtb inh – inhibits M. tuberculosis FBA enzyme; P9WQA3; purified M. tuberculosis FBA, fluorescence read-out; inhibition, % at 1 µM; 2.3% of 360,000 active; AID 588726; in the data active = inhibition above about 27%;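 also: 0% = vehicle and 100% = reference inhibitor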
Target sequence (P9WQA3 whole entry, looked up): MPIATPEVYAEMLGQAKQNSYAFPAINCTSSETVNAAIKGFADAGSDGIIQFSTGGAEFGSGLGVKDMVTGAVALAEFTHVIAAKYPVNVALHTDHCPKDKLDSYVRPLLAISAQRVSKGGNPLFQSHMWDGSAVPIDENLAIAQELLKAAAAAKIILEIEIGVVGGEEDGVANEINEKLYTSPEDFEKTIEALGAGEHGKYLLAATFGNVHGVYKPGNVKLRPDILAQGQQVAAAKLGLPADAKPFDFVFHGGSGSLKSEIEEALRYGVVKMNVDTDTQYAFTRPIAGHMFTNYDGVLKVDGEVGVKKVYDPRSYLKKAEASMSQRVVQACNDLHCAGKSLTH
CCHFV vOTU inh – blocks the CCHF virus ovarian tumor domain protease | CCHFV vOTU protease, Pep-AMC fluorescence | inhibition, % at 11.5 µM | 0.55% of 370,000 active | AID 651958; also: 0% = vehicle wells with enzyme and 100% = no enzyme wells
RecA splice inh – inhibitors of M. tuberculosis RecA intein splicing; inhibition, % (concentration not given with the values); cell-free RecA intein splicing, fluorescence; AID 2221; 0.75% of 290,000 active; in the data active = inhibition above about 30%;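 also: 0% = vehicle wells and 100% = reference inhibitor control wells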
GDH-TPI inh – inhibits GDH-TPI coupling enzymes, artifact for Mtb FBA screen; inhibition, % at 4.8 µM; 1.2% of 360,000 active; GDH-TPI coupled enzyme counterscreen, NADH absorbance;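 also: 0% = DMSO wells and 100% = wells lacking the enzyme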
Mtb bLac sens – beta-lactam sensitization of Mtb H37Rv; M. tuberculosis H37Rv growth with meropenem, percent inhibition; inhibition, % at 25 µM; 0.27% of 330,000 active; AID 434955; call rule not given here;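 also: growth measured after seven days incubation then overnight dye step; 0% = bacteria only wells and 100% = bacteria with antibiotic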
Active calls of the source: *; x = no result given; + = active, no number. Compounds with a hit are over-represented: about 4.2% of the library has one in this group of screens. Rule as the data show it, unless noted: active = inhibition above about 30%; inactive = the rest.

SMILES	FBA Mtb inh	CCHFV vOTU inh	RecA splice inh	GDH-TPI inh	Mtb bLac sens
COc1cccc(C(O)c2nc(-c3ccccc3C)cs2)c1 (stereo not given)	0.0	-2.1	x	0.9	x
O=c1c2ccccc2nc(/C=C/c2ccc(Br)cc2)n1CCO	2.7	9.1	-17.0	35.4*	4.8
CCc1cc2c(nc1CC)CCCN2S(=O)(=O)c1cccs1	x	8.6	x	x	x
O=C(Nc1ccc(F)cc1)Nc1c(-c2ccc(C(F)(F)F)cc2)nc2ncccn12	x	5.9	x	x	x
COc1ccc(/C=C/C(=O)NC(=S)Nc2ccc(S(=O)(=O)Nc3nccnc3OC)cc2)cc1	0.4	-4.8	0.5	49.3*	3.2
c1ccc2sc(-c3ccncc3)nc2c1	2.2	-0.4	1.1	7.5	-2.5
CCOC(=O)c1ccc(-c2ccc(CO)o2)cc1	+	-155.1	5.6	18.9	-4.9
O=C(CNS(=O)(=O)c1ccc(Cl)s1)N1CCN(c2ccccn2)CC1	x	6.2	x	x	x
Cc1oc(-c2ccccc2F)nc1CS(=O)(=O)CC(=O)NCCCc1ccccc1	1.0	1.5	2.4	-10.0	6.0
Nc1[nH]c(C(=O)c2ccccc2)c(-c2ccc(Cl)cc2)c1C(=O)c1c[nH]c2ccc(Br)cc12	x	0.6	x	x	x
Cc1cccc(N(C(=O)c2snc(C(N)=O)c2N)C(C(=O)NCC2CCCO2)c2cccs2)c1 (stereo not given)	12.5	-17.6	-1.5	7.7	4.3
O=C(Cc1cc(=O)oc2cc(O)ccc12)NN=Cc1ccc(N(CCCl)CCCl)cc1	182.4*	-204.1	x	55.5*	x
COc1ccccc1CCn1c(N)c(C#N)c2nc3ccccc3nc21	+	-166.5	-2.3	26.7	5.4
CSc1ccc(/C=N/NC(=O)c2ccccc2Cl)cc1	8.0	17.7	1.5	72.0*	8.5
Cn1ccc2c(-c3ccc(C(=O)O)cc3)cc3c(c21)C1CCC3O1 (stereo not given)	+	-157.2	x	x	x
C(=N\Nc1nc2ccccc2s1)/c1ccco1	-0.9	20.9	3.7	41.6*	86.3
CCN(CC)c1ccc(CC2C(=O)N(C)C(=O)N(C)C2=O)cc1	41.6*	x	5.9	8.6	-3.2
COc1cc(/C=N/NC(=O)c2ccc(O)cc2)ccc1OCC(=O)N1CC(C)OC(C)C1 (stereo not given)	-4.5	1.8	-0.9	51.9*	-8.2
O=C1CCC/C1=C/Nc1cccc(F)c1	-1.0	0.1	1.1	34.6*	6.5
COC(=O)C[C@H]1CC[C@H]2[C@@H](COc3ccc(NC(=O)Nc4ccccc4)cc3C(=O)N2C)O1	x	-2.3	x	x	x
Cn1cc(C2(C)CCOc3ccccc32)c2ccccc21 (stereo not given)	x	1.8	x	x	x
Cc1ccc(/C=C/C(=O)OCC(=O)N(CC(C)C)c2c(N)n(Cc3ccccc3)c(=O)[nH]c2=O)o1	-0.3	3.3	x	41.7*	-1.0
COc1ccc(CCN2C(=O)c3ccccc3NC2c2cc(Cl)c(O)c(OC)c2)cc1 (stereo not given)	13.6	-12.2	11.3	7.8	13.7
CCN(CC)c1ccc2cc(NC(=O)CCC(=O)O)c(=O)oc2c1	31.4*	-68.9	x	10.0	-3.5
CCc1noc(C)c1C(=O)N1CCN(S(=O)(=O)c2ccc(C(C)C)cc2)CC1	-0.9	-3.3	0.5	7.4	-7.0
SMILES	FBA Mtb inh	CCHFV vOTU inh	RecA splice inh	GDH-TPI inh	Mtb bLac sens
CCOc1cc(C2C(C#N)=C(N)Oc3n[nH]c(C)c32)ccc1OCCN1CCOCC1 (stereo not given)	4.9	5.0	48.3*	3.8	-1.4
CCCCC(=O)Nc1ccc(C(=O)NNC(=S)NC(=O)c2ccccc2[N+](=O)[O-])cc1	-0.5	-5.2	1.0	37.5*	-0.1
O=C(O)c1ccc2nc(-c3ccccc3)sc2c1	2.9	-3.9	0.2	4.0	0.4
CN(C)c1cccc(/C=C2\CC3(OC(=O)c4ccc(F)cc4)CCCN2C3)c1 (stereo not given)	x	3.9	x	x	x
COC(=O)C1CCCN(C(=O)C(Cc2ccc3c(c2)OCO3)NC(C)=O)C1 (stereo not given)	x	9.1	x	x	x
COc1ccc(-c2cc3ccc(OCC(C)=O)cc3oc2=O)cc1	154.8*	-106.7	-14.7	14.8	7.4
O=C(Nc1nc2cc3c(cc2s1)OCCO3)c1cccc(N2C(=O)CCC2=O)c1	4.2	2.7	-2.0	31.2*	-5.0
Cc1nn(-c2ccccc2)c2sc(C(=O)N(CC(=O)NC3CCCC3)Cc3ccco3)cc12	6.2	2.7	7.2	14.2	x
C[C@@H]1[C@@H](O)C[C@@]2(C[C@H](O)c3ccccc3O2)O[C@H]1c1ccccc1	x	-12.1	x	x	x
CCCCCCCCN1C(=O)[C@@H](CC(=O)N2CCN(C(=O)c3ccco3)CC2)C[C@@]2(C(=O)OC)C1=C[C@H](C1CCCC1)O[C@@H]2C	x	25.7	x	x	x
O=c1[nH]c2cc([N+](=O)[O-])ccc2c2ccc([N+](=O)[O-])cc12	3.6	8.1	x	14.7	x
O=C(NN=Cc1ccc2c(c1)OCO2)c1ccncc1	0.1	4.6	x	33.3*	x
